According to ChEMBL document CHEMBL3433997, “St. Jude Leishmania screening dataset” (2016):

Key:
Type in all cases: functional
[1] = target: Solute carrier family 2, facilitated glucose transporter member 1 (Homo sapiens) (UniProt P11166); experiment: ST_JUDE_LEISH: Cytotoxicity at 2uM final concentration against transgenic Leishmania Mexicana promastigotes LmGLUT1 that are glucose transport deficient and complemented with the human glucose transporter GLUT1. Activity is measured by DNA content using SYBR green in vitro
[2] = target: Hexose transporter 1 (Plasmodium falciparum) (UniProt O97467); experiment: ST_JUDE_LEISH: Cytotoxicity at 2uM final concentration against transgenic Leishmania Mexicana promastigotes LmPfHT that are glucose transport deficient and complemented with the Plasmodium falciparum hexose transporter. Activity is measured by DNA content using SYBR green in vitro
[3] = target: Glucose transporter (Leishmania mexicana) (UniProt O61059); experiment: ST_JUDE_LEISH: Cytotoxicity at 2uM final concentration against transgenic Leishmania Mexicana promastigotes LmGT2 that are glucose transport deficient and complemented with the L. Mexicana glucose transporter 2. Activity is measured by DNA content using SYBR green in vitro

Chain of Solute carrier family 2, facilitated glucose transporter member 1 (Homo sapiens) (P11166 whole entry): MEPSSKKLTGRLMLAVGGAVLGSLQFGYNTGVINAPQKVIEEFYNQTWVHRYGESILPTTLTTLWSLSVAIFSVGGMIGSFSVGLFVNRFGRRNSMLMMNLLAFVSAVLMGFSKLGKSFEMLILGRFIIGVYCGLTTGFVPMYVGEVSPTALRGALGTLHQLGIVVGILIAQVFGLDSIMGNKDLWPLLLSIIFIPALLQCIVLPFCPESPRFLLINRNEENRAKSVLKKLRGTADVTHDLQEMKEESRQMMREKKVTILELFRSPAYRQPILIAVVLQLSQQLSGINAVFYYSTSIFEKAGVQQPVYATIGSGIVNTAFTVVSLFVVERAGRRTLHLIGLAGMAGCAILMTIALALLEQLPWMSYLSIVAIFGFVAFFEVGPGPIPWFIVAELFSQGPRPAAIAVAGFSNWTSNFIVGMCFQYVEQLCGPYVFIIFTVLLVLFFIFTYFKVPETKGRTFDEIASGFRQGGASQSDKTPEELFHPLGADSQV

Structure (SMILES)	inhibition [1]	inhibition [2]	inhibition [3]
CCCN(CCC)S(=O)(=O)c1ccc(C(=O)N2CCC(C(=O)OCC)CC2)cc1	6.42%	5.73%	5.48%
COc1ccc2nccc([C@@H](O)CN3CCC(NC(=O)c4ccc(-c5ccc(C#N)cc5)cc4)CC3)c2c1	1.89%	1.64%	3.25%
CSc1cccc(NC(=O)Nc2ccc(I)c(OCCN(C)C)c2)c1	4.88%	4.31%	3.56%
CC1(CCCCN2CCC(c3c[nH]c4cnccc34)CC2)C(=O)Nc2cccc(Cl)c21 (configuration not stated)	0.37%	0.54%	1.21%
Cc1cc(Oc2cc(NC(=O)c3sc4ncn(Cc5ccccc5F)c(=O)c4c3C)cc([N+](=O)[O-])c2)ccc1Cl	1.2%	1.84%	1.68%
COc1cc(Cc2cnc(N)nc2N)cc(OCCCCCCC(=O)O)c1OC	0.12%	-0.55%	-0.96%
O=C(NCc1ccc(Cl)cc1)c1ccc(CN2CCCN(CC3CCCCC3)CC2)cc1	4.46%	5.73%	5.25%
OCCN1CCN(Cc2ccc(-c3ccc(-c4nc5ccccc5[nH]4)cc3)cc2)CC1	12.1%	9.51%	7.18%
O=C(NC1CCC(CCN2Cc3cccc(C(F)(F)F)c3C2)CC1)c1cccc(-c2cccnc2)c1 (configuration not stated)	3.38%	1.73%	2.16%
O=C(Nc1cccc(CN2CCCN(Cc3ccsc3)CC2)c1)c1cc2ccccc2s1	1.11%	0.58%	-0.93%
CCCCCCNC(=N)c1ccc2[nH]c(-c3ccc(O)cc3)nc2c1	3.58%	4.17%	3.78%
Cc1ccn2c(C(=O)N3CCN(c4cccc5c4nc(-c4ccoc4)n5Cc4ccccn4)CC3)c(C)nc2c1	2.33%	1.01%	-0.49%
CCOc1cc(Cc2cnc(N)nc2N)cc(OCC)c1-n1cccc1	5.67%	5.64%	1.36%
COc1ccc(CC(=O)Nc2ccc(Nc3nc(C)cc(N(C)C)n3)cc2)cc1	10.3%	17.7%	1.53%
FC(F)(F)c1ccc2[nH]ccc(=NN=Cc3ccc(Cl)cc3)c2c1	3.42%	3.11%	2.9%
O=S1(=O)C=C(c2ccccc2)CC1	1.23%	1.28%	1.41%
COc1ccc2nccc([C@@H](O)CN3CCC(NCc4cc5ccccc5o4)CC3)c2c1	10.1%	15.3%	5.59%

Structure (SMILES)	inhibition [1]	inhibition [2]	inhibition [3]
CC(=O)Nc1cccc(Nc2nccc(-c3c(-c4cccc(NC(=O)c5c(F)cccc5F)c4)nn4ncccc34)n2)c1	6.99%	11%	1.53%
COc1ccc(CN2CCC(CNCC(c3ccccc3)c3ccccc3)CC2)cc1	3.54%	3.87%	2.23%
CCOC(=O)C1CCN(CCOc2cc(NC(=O)/C=C/c3ccccc3Cl)ccc2Br)CC1	8.71%	6.51%	7.58%
Cc1sc2ncnc(Sc3nnc(N)s3)c2c1C	2.03%	3.89%	1.09%
O=C(CN1CCN(C(C(=O)Nc2cc(C(F)(F)F)ccc2Cl)c2ccccc2)CC1)NC1CC1 (configuration not stated)	0.74%	2.72%	3.2%
Cn1cnc(CCNC(=O)c2cccc(-c3cccc(-c4nc5cc(C(F)(F)F)ccc5[nH]4)c3)c2)c1	-1.68%	1%	-2.49%
CC(C)C[C@@H](CNC[C@H](CC(C)C)NC(=O)OC(C)(C)C)NC(=O)OC(C)(C)C	-0.36%	-2.4%	-0.19%
COc1cc2c(cc1OC)CC(NCc1ccc(-c3ccc4nc[nH]c4c3)cc1)C2	5.26%	5.44%	4.38%
O=S(=O)(Nc1cc2c(cc1O)CCNCC2)c1ccc(-c2ccc(Cl)cc2)cc1	3.27%	-0.71%	2.34%
CCC(c1ccccc1)c1nn2c(-c3cccs3)nnc2s1 (configuration not stated)	2.96%	3.46%	0.64%
Nc1nc(N)c2cc(Cc3ccccc3Cl)cnc2n1	-0.18%	2.28%	1.45%
CN(C)CCN(C)C(=O)c1cc(-c2ccncc2)c(-c2ccc(Cl)c(O)c2)o1	8.43%	8.13%	6.77%
CNC(=O)c1cnc(Nc2ccc(N3CCN(C)CC3)cc2)nc1Nc1cccc([N+](=O)[O-])c1	2.86%	-0.17%	1.22%
O=[N+]([O-])c1ccc(Oc2ccccc2CNCC2CCN(CC3CCCCC3)CC2)cc1	13.6%	15.7%	7.15%
O=C1CCCC1Sc1nc2ccccc2c(=O)n1-c1ccc(Cl)c(Cl)c1 (configuration not stated)	2.33%	1.97%	-1.42%
CC(Oc1ccc(Cl)cc1)C(=O)NCCC1CCN(CCCCCNC(=O)/C=C/c2ccc(Cl)c(Cl)c2)CC1 (configuration not stated)	2.73%	1.37%	0.04%
CC1CC(C)CN(CC(O)CNC(=O)Nc2ccc(Br)cc2)C1 (configuration not stated)	6.62%	5.27%	3.33%
